GC-A act – GC-A (human) enzyme activation; AID 1671463; P16066; HEK293 GC-A cells, cGMP TR-FRET, EC30 ANP; 0% at EC30 ANP, 100% saturating ANP; hit rate 0.14% among 370,000; activation, % at 10 µM; in the data active = activation above about 40%
MsrA act – activates bovine MsrA enzyme. purified bovine MsrA, absorbance read-out. hit rate 0.3% among 360,000. AID 602163. activation, % at 10.6 µM; in the data active = activation above about 7.5%;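 note: 0% = vehicle and 100% = reference activator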
NPR2 activator – GC-B (human) receptor activation; HEK293-GC-B cells, CNP EC30, cGMP TR-FRET; 0% at EC30 CNP, 100% saturating CNP; activation, % at 10 µM; hit rate 0.11% among 370,000;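 active = activation at 10 µM reaching about 35% in either raw or pattern-adjusted values, limit read from the data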
MsrA inhibitor – inhibits bovine methionine sulfoxide reductase A | purified bovine MsrA, absorbance read-out | inhibition, % at 15.5 µM | hit rate 0.75% among 360,000; in the data active = inhibition above about 4.5%;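 note: 0% = vehicle wells with enzyme and 100% = reference inhibitor wells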
Active calls of the source: *; · = not tested or not shown. An excerpt weighted towards active compounds, which were near 1.2% of everything screened.

SMILES | GC-A act | MsrA act | NPR2 activator | MsrA inhibitor
O=[N+]([O-])c1ccc(NCCNS(=O)(=O)c2ccccc2)c(C(F)(F)F)c1 | -2 | -3 | -16 | 5.1*
Cc1ccc2nc(-c3ccc(NC(=O)COCC(=O)O)cc3)sc2c1 | 8 | -5 | 3 | 4.5*
COc1ccccc1CNC(=O)N(CCc1c(C)[nH]c2ccccc12)Cc1cccs1 | -9 | · | -6 | ·
O=C(O)c1cccc2c1C(=O)c1ccccc1C2=O | 1 | -3 | 0 | 1
O=C(c1ccc2c(c1)OCO2)N1CCN(c2ccc(Cl)cc2)CC1 | -4 | -2 | 0 | 1
CCOc1cc(/C=C2\C(=O)ON=C2C)ccc1OCc1ccccc1 | 38 | -1 | 46* | 1
S=C(Nc1ccc(Cl)c(Cl)c1)Nc1nnc(-c2ccncc2)s1 | 18 | · | 6 | ·
COC(=O)c1ccc(-c2nc3cc(Cl)c(N)cc3s2)cc1 | 51* | -3 | 12 | 1
COc1ccc([N+](=O)[O-])cc1/C=N/NC(=O)/C(=C\c1cccs1)NC(=O)c1ccccc1 | · | -9 | · | 3
Cc1ccc(/C=N/n2c(C)n[nH]c2=S)o1 | 2 | 0 | -14 | 4.6*
COc1ccc(C(=O)CSc2nnc(-c3n[nH]c4c3CCC4)n2N)cc1OC | 36 | · | 44* | ·
CCOC(=O)c1c(-c2ccc(C)o2)csc1NC(=S)NC(=O)c1ccccc1Br | 18 | -8 | 37* | 2
CCCN1CCCCC(NC(=O)COCc2ccccc2)C1=O (configuration not stated) | 5 | · | -3 | 1
COc1cc2c(cc1OC)CN(CCC(=O)c1ccc(Br)cc1)CC2 | 42* | -3 | -11 | 0
CCN(CC)CCC(=O)c1ccc(F)cc1 | 74* | -3 | -1 | -2
CCCCCN1CCCCC(NC(=O)c2ccccc2OC)C1=O (configuration not stated) | -2 | · | -1 | ·
Cc1c(Nc2cc(Cl)c3nonc3c2[N+](=O)[O-])c(=O)n(-c2ccccc2)n1C | 15 | -14 | 37* | 2
Cc1cc(S(=O)(=O)ON2C(=O)c3ccccc3C2=O)ccc1F | 40* | -2 | 35 | 2
Cn1c(=O)oc2cc(S(=O)(=O)N3CCN(C(=O)C4CCCO4)CC3)ccc21 (configuration not stated) | 4 | · | -7 | ·
O=C(CN1C(=O)N/C(=C\c2ccccc2OCc2ccc(C(=O)O)cc2)C1=O)Nc1ccc(F)cc1 | 0 | -8 | 2 | 4.7*
Cc1cc(Nc2cc(Cl)cc(Cl)c2)cc(=O)n1-c1cc(Cl)cc(Cl)c1 | 21 | · | 28* | 0
CC(=O)CC[C@H]1CC[C@]2(CCCN(C(=O)C3CCCCC3)C2)O1 | 2 | · | 4 | ·
CC(C)CCSc1nc(N2CCOCC2)c2c(c1C#N)CC(C)(C)OC2 | 35 | -3 | 43* | 1
O=C1N/C(=N/N=C/c2ccco2)SC1Cc1ccccc1 (configuration not stated) | -2 | -4 | 2 | 4.6*
CCN(CC)C(=O)c1ncn2c1C(=O)NC[C@@H]2C | -1 | · | -1 | 1
SMILES | GC-A act | MsrA act | NPR2 activator | MsrA inhibitor
COc1ccccc1CNC1CCC12CCC(c1ccccc1)CC2 (configuration not stated) | -16 | · | -14 | ·
Cc1ccc2cc3cc(C(=O)NCCCN4CCCC4=O)oc3nc2c1 | 0 | -5 | -5 | 4.6*
Clc1cc(Br)ccc1OCCN1CCOCC1 | 2 | -9 | 2 | -1
Cc1ccc(N2C(=O)CC(N3CCN(c4ccc(F)cc4)CC3)C2=O)c(C)c1 (configuration not stated) | -2 | 1 | 0 | -1
Cc1ccc(Cn2c(=N)c(C(=O)NCc3ccco3)cc3c(=O)n4ccccc4nc32)cc1 | 53* | -2 | 12 | 1
CCN(CC)c1ccc(C2N(C(=O)N3CCOCC3)CCN2S(=O)(=O)c2ccc(C)cc2)cc1 (configuration not stated) | 0 | -12 | -1 | 4.6*
O=C(NCCC1=CCCCC1)c1coc(=O)c(Br)c1 | 10 | -6 | -4 | 2
O=C(CN1CCN(Cc2ccccc2Cl)CC1)N/N=C\c1ccccc1F | 0 | · | -4 | ·
c1ccc(-c2nc3cnccn3c2Nc2ccc3c(c2)OCCO3)cc1 | 45* | -3 | 36* | 1
COc1ccc(-c2cnc3c(NC=O)cc(-c4cc(OC)c(OC)c(OC)c4)cn23)cc1OC | 29 | -9 | 39* | 0
Nc1nc2c(ncn2C2CCCC2)c(=O)[nH]1 | 17 | -2 | 19 | 0
Clc1ccc(OCCSc2ncccn2)cc1 | 55* | -3 | -7 | 0
COc1cc(-c2nc3cnccn3c2Nc2ccc(C)cc2)ccc1O | 34 | 7 | 2 | 1
